The text below walks through data of PubChem BioAssay (NCATS).

Test [1] deals with Aldehyde dehydrogenase, mitochondrial (Homo sapiens) (UniProt P05091). The test is described as follows: qHTS for Inhibitors of the Aldehyde Dehydrogenase Family (ALDH2) Confirmatory screens (AID 2061303; active = well fitted inhibition curve with a large enough effect; title and protocol of this record describe different tests; note: nearly all actives have a fitted effect of over 45% in size; note: potency is the fitted concentration of half-maximal effect). (In general: Quantitative high-throughput screening tests each substance at several concentrations.)
Test [2] has the same target. The test is described as follows: qHTS for Inhibitors of the Aldehyde Dehydrogenase Family (ALDH2) Primary screen (AID 2061308). Note: nearly all actives have a fitted effect of over 55% in size. Note: potency is the fitted concentration of half-maximal effect.
In test [3] the target is Retinal dehydrogenase 2 (Homo sapiens) (UniProt O94788). The test is described as follows: qHTS for Inhibitors of the Aldehyde Dehydrogenase Family (ALDH1A2) Confirmation screens (AID 2061314). Note: nearly all actives have a fitted effect of over 65% in size. Note: potency is the fitted concentration of half-maximal effect.
In test [4] the target is Retinaldehyde dehydrogenase 3 (Homo sapiens) (UniProt P47895). The test is described as follows: qHTS for Inhibitors of the Aldehyde Dehydrogenase Family (ALDH1A3) Primary screen (AID 2061315).
Test [5] deals with Aldehyde dehydrogenase 1A1 (Homo sapiens) (UniProt P00352). The test is described as follows: qHTS for Inhibitors of the Aldehyde Dehydrogenase Family (ALDH1A1) Confirmatory screens (AID 2061316). Note: nearly all actives have a fitted effect of over 65% in size. Note: potency is the fitted concentration of half-maximal effect.
A short description of test [6]: qHTS for Inhibitors of the Aldehyde Dehydrogenase Family (ALDH1A2, ALDH1A3, ALDH2, ALDH3A1) (AID 2061307). For Potency: test system not described further here; potency is the fitted concentration of half-maximal effect. Note: nearly all actives have a fitted effect of over 50% in size.
Test [7] has as its target Retinaldehyde dehydrogenase 3 (Homo sapiens) (UniProt P47895). The test is described as follows: qHTS for Inhibitors of the Aldehyde Dehydrogenase Family (ALDH1A3) Confirmatory screens (AID 2061311). Note: nearly all actives have a fitted effect of over 60% in size.
The target is the same in test [8]. The test is described as follows: qHTS for Inhibitors of the Aldehyde Dehydrogenase Family (ALDH1A3) Validation screen (AID 2061312). Note: nearly all actives have a fitted effect of over 45% in size.

Records with an inconclusive call do not appear. Values without a mark were called inactive. Active and inactive are the calls of the source. Unless noted, calls come from the whole dose curve; as a rule, active = well fitted curve in the direction sought with a large enough effect; inconclusive = small, poorly fitted or top-dose-only effect, or another doubt; inactive = no such curve, though single readings can be large; an effect the other way counts as inactive or inconclusive.

In the case of `COc1ccc(C(=O)N(Cc2ccco2)Cc2cccs2)c(O)c1`, the Potency entry in test [1], in test [2] and in test [4] was “inactive” throughout. For the same compound, the figures for the Potency in test [3] and in test [5] were 22.5 µM (active) and 12.7 µM (active), respectively.
In the case of `Clc1nc(CN2CCOCC2)nc2sc3c(c12)CCCC3`, the Potency in test [1] is 4 µM (active). The Potency entry in test [2] and in test [4] was “inactive” each time.
As for `Cc1ccc2nc3sc(C(=O)NC4CCCCC4)cc3cc2c1`, the Potency entry in test [1], in test [2] and in test [4] was “inactive” each time.
In the case of `CNc1oc(-c2ccc3c(c2)OCCO3)nc1C#N`, the Potency entry in test [1], in test [2], in test [3] and in test [4] was “inactive” each time.
In the case of `Cc1ccc(-c2cc(C(=O)Nc3cccc(S(N)(=O)=O)c3)c3ccccc3n2)cc1C`, the Potency entry in test [1], in test [2], in test [3] and in test [4] was “inactive” each time.
For `COc1ccc(C2Nc3ccccc3C(=O)N2Cc2ccccc2)cc1COc1ccc(F)cc1` (stereo unspecified), the Potency result in test [1], in test [2], in test [4] and in test [5] was “inactive” in each case. Further, the Potency in test [3] was 15.9 µM (active).
`COc1ccc(C2Nc3ccccc3C(=O)N2Cc2ccccc2)cc1COc1ccc(C)cc1` (stereo unspecified): the Potency in test [1] is 3.98 µM (active); in test [3], 5.65 µM (active). The Potency entry in test [2] and in test [4] was “inactive” throughout.
Take `COc1ccnc(NC(=S)N2CCN(c3ccc(Cl)c(Cl)c3)CC2)c1`: the Potency in test [1] is 4.47 µM (active); in test [2], 15.8 µM (active); in test [3], 3.57 µM (active); in test [5], 4 µM (active).
Take `O=C(/C=C/c1ccccc1)O[C@@H]1[C@@H](CO)O[C@@](CO)(O[C@H]2O[C@H](CO)[C@@H](O)[C@H](O)[C@H]2O)[C@H]1O`: in test [2], the Potency result is “inactive”.
Turning to `COC(=O)C1=CO[C@@H](O[C@@H]2O[C@H](COC(=O)/C=C/c3cc(OC)c(O)c(OC)c3)[C@@H](O)[C@H](O)[C@H]2O)[C@@H]2C(CO)=CC[C@H]12`, the Potency result in test [6] and in test [2] was “inactive” throughout.
As for `O=C1c2ccccc2NC(c2ccc(-c3ccc(-c4ccccc4)cc3)o2)N1O` (stereo unspecified), the Potency in test [1] is 3.57 µM (active); in test [2], 1.58 µM (active); in test [3] it was 5.65 µM (active); in test [5], 4 µM (active). Besides, in test [4], the Potency result is “inactive”.
On to `O=C(NO)c1ccc(CC(=O)N(CCO)c2ccccc2)cc1`, for which the Potency result in test [2] is “inactive”.
`Cc1ccnc(NC(=S)N2CCN(c3cccc(Cl)c3Cl)CC2)c1`: the Potency in test [1] was 11.3 µM (active); in test [2] it was 6.31 µM (active); in test [3], 14.2 µM (active); in test [5] it was 3.18 µM (active).
As to `Cc1ccc(OCCn2c(CCNC(=O)c3cccc(N)c3)nc3ccccc32)cc1`, the Potency entry in test [1], in test [2], in test [3], in test [4] and in test [5] was “inactive” each time.
On to `COc1ccc(/C=C/C(=O)N2CCCC2)cc1`, for which the Potency result in test [2] was “inactive”.
For the compound `O=C(/C=C/c1ccccc1O)O[C@@H]1O[C@H](CO)[C@@H](O)[C@H](O)[C@H]1O`, in test [2], the Potency result was “inactive”.
As for `O=C1c2cccc3cccc(c23)C(=O)N1CCN1CCN(S(=O)(=O)c2cccc([N+](=O)[O-])c2)CC1`, the Potency entry in test [1], in test [7], in test [3] and in test [5] was “inactive” each time.
As to `COc1ccc(-c2ccc3c(N4CCOCC4C)nc(N4CCOCC4C)nc3n2)cc1CO` (stereo unspecified), the Potency result in test [2] is “inactive”.
As for `N#Cc1c(-c2ccc(Cl)c([N+](=O)[O-])c2)no[n+]1[O-]`, the Potency in test [1] is 2.83 µM (active); in test [2], 0.398 µM (active); in test [3] it was 2.83 µM (active); in test [5], 7.98 µM (active). Besides, the Potency result in test [4] was “inactive”.
On to `NC(=O)C1CCN(c2nc(-c3ccc4c(c3)OCCO4)cs2)CC1`, for which the Potency result in test [1], in test [2], in test [3] and in test [4] was “inactive” throughout.
On to `Cc1cc(C)c2c(N)c(C(=O)NCc3ccc(Cl)cc3)sc2n1`, for which the Potency in test [6] is 1.12 µM (active); in test [5], 14.2 µM (active). The Potency entry in test [2] and in test [4] was “inactive” throughout.
As to `O=C(/C=C/c1cccnc1)Nc1cccc([S+](=O)([O-])Nc2ccccc2F)c1`, the Potency entry in test [1], in test [2], in test [4] and in test [5] was “inactive” throughout. The Potency in test [3] was 11.3 µM (active).
For `Cc1c(C(=O)OCC2CCCO2)[nH]c2c1C(=O)CCC2` (stereo unspecified), the Potency entry in test [1], in test [2] and in test [4] was “inactive” each time. Moreover, the Potency in test [3] is 28.3 µM (active); in test [5], 3.18 µM (active).
`Cc1c(-c2ccccc2)no[n+]1[O-]`: the Potency entry in test [1], in test [2], in test [3], in test [4] and in test [5] was “inactive” each time.
As to `CC(C)CC1NC(=O)C2CC3(O)c4ccccc4NC3N2C1=O` (stereo unspecified), the Potency entry in test [2] was “inactive”.
Take `CC1=C(CCC(C)O[C@@H]2O[C@H](CO)[C@@H](O)[C@H](O)[C@H]2O)C(C)(C)CCC1=O` (stereo partly specified): the Potency entry in test [2] was “inactive”.
Turning to `N#Cc1nc2c(nc1C#N)-c1ccccc1C2=O`, the Potency in test [1] was 10 µM (active). For the same compound, the Potency entry in test [7] and in test [5] was “inactive” in each case.
For `O=C(OCC#CCSc1nnc(-c2cccc3ccccc23)o1)C1CC1`, the Potency result in test [1], in test [2] and in test [4] was “inactive” in each case.
Turning to `CC(C)(O)C1CC=C(C(=O)OCC2OC(Oc3c(O)cc(C(=O)O)cc3O)C(O)C(O)C2O)CC1` (stereo unspecified), the Potency entry in test [1], in test [2], in test [3] and in test [4] was “inactive” throughout.
`COc1ccc(C2Nc3ccccc3C(=O)N2Cc2ccccc2)cc1COc1ccccc1OC` (stereo unspecified): the Potency result in test [1], in test [2] and in test [4] was “inactive” each time. The Potency in test [3] was 8.96 µM (active).
As to `N#Cc1c(-c2cccc(O)c2)no[n+]1[O-]`, the Potency entry in test [1], in test [2] and in test [4] was “inactive” throughout. Besides, the Potency in test [3] is 2.52 µM (active).
As for `O=C(CC1NCCC[C@H]1O)Cn1cnc2cc(Br)c(Cl)cc2c1=O` (stereo partly specified), the Potency entry in test [2], in test [8] and in test [4] was “inactive” each time.
For the compound `CCOC(=O)N1CCC(NCCNC(=O)c2ccccc2C)CC1`, the Potency result in test [2], in test [8] and in test [4] was “inactive” each time.
On to `C=CC(C)(O)CC[C@@H]1[C@@]2(C)CCCC(C)(C)C2CC[C@@]1(C)O` (stereo partly specified), for which the Potency entry in test [2], in test [8] and in test [4] was “inactive” in each case.
`O=S(=O)(Cc1ccccc1)Nc1ccc(-c2ccc3c(cnn3-c3ccc(F)cc3)c2)c(C(F)(F)F)c1`: the Potency result in test [2], in test [8] and in test [4] was “inactive” each time.
Consider `COC1CC(OC2CCC3(C)C(=CCC4C3CCC3(C)C(C(C)O)CCC43O)C2)OC(C)C1OC1OC(C)C(OC2OC(COC3OC(COC4OC(CO)C(O)C(O)C4O)C(O)C(O)C3O)C(O)C(O)C2O)C(OC)C1O` (stereo unspecified), for which the Potency entry in test [2] was “inactive”.
With `CCCCNc1ccc(-c2ccc(CN3CCOCC3)cn2)c(NC2CCC(O)CC2)c1` (stereo unspecified), the Potency result in test [2], in test [8] and in test [4] was “inactive” in each case.
